Source: PubChem BioAssay (NCATS)
Results filed as inconclusive are left out. Values without a mark were called inactive. Active and inactive are the calls of the source. Calls follow the shape of the dose curve; as a rule, active = well fitted inhibition curve with a large enough effect; inconclusive = small, poorly fitted or top-dose-only effect; inactive = no such curve, though single readings can be large or run the other way.
% is scaled to controls: 0 for no effect and ±100 for the full control effect.

These compounds were tested on Zika virus NS2B-NS3 protease (linked construct) (assay: Primary screen NINDS Rhodamine qHTS for Zika virus inhibitors (AID 1347160; also: nearly all actives have a fitted effect of over 55% in size)). Details: purified NS2B-NS3 protease, Rhodamine110 substrate fluorescence; series mostly up to 57.1 µM; activity change, negative = inhibition: at the top concentration.
Outline: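 Kinetic fluorescence (Ex 480 nm, Em 540 nm) over 15 min with 1.5 microM Rhodamine110 peptide and 25 nM linked protease.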
With `NCc1c[nH]c(=S)n1[C@@H]1CCc2c(F)cc(F)cc2C1` the “activity change, negative = inhibition” value was 48.8%. With `CCC(O)C(C)C1CCC(C(C)C(=O)O)O1` (centres undefined) the “activity change, negative = inhibition” value was -5.36%. In the case of `COc1ccc(C[C@H](N)C(=O)N[C@@H]2[C@H](O)[C@H](n3cnc4c(N(C)C)ncnc43)O[C@@H]2CO)cc1`, the “activity change, negative = inhibition” value is reported as 75.6%. With `C=C1CCC2C(C)(C)CCC[C@]2(C)[C@H]1C/C=C(\CO)C(=O)C(=O)O` (some centres undefined) the “activity change, negative = inhibition” value was -8.84% [at 33.1 µM]. `COc1cc([C@H]2c3cc(O)c(OC)cc3C[C@@H](CO[C@@H]3O[C@H](CO)[C@@H](O)[C@H](O)[C@H]3O)[C@@H]2CO)ccc1O` was tested, and the “activity change, negative = inhibition” value was -12.8% [at 33.1 µM]. `Cc1noc(=O)c2ccc(NC(=O)C(O)(CC(C)(C)c3cccc4c3OCC4)C(F)(F)F)cc12` (centres undefined) was tested, and the “activity change, negative = inhibition” value was 7.46%. For `COc1ccc2c(OC)c3ccoc3nc2c1OC`, the “activity change, negative = inhibition” value was -13.2%. `CC1OC(OC2C(O)C(OC3CCC4(C)C(CCC5(C)C4CC=C4C6CC(C)(COC7OC(CO)C(O)C(O)C7O)CC(O)C6(C)CCC45C)C3(C)C)OC(C(=O)O)C2O)C(O)C(O)C1OC1OCC(O)C(O)C1O` (centres undefined) was tested, and the “activity change, negative = inhibition” value was -26.7% [at 15.1 µM]. In the case of `O=C(NCc1ccccn1)Nc1nnc(-c2ccco2)o1`, the “outcome” value is reported as “inactive”.
